Structures are written as SMILES. Records with an inconclusive call do not appear. A call without a number means that no potency is given here. Active and inactive are the calls of the source. Calls come from the whole dose curve; as a rule, active = well fitted activation curve with a large enough effect; inconclusive = small, poorly fitted or top-dose-only effect; inactive = flat fitted curve, though single readings scatter.

A short description of this test: qHTS for Inhibitors of Cell Surface uPA Generation: FP59 Counterscreen for Cherry-picked Compounds. As to conditions: FP59 anthrax toxin cytotoxicity counterscreen, cells; series mostly up to 115 µM.
As to `Cc1cc(C)n2nc(CNS(=O)(=O)c3ccc(F)c(C)c3)nc2n1`, the Potency entry was “inactive”.
In the case of `CC(=O)c1cnc2nc(SCc3cccc(C)c3)nn2c1C`, the Potency entry was “inactive”.
Take `CCOCCCn1c(SCC(=O)Nc2oc(C)c3c(C)n[nH]c(=O)c23)nc2ccccc2c1=O`: the Potency entry was “inactive”.
In the case of `COc1cc(CN2CCN(c3ncccn3)CC2)cc(OC)c1`, the Potency result was “inactive”.
To `CC(C)OC(=O)Nc1ccc(-c2ccc(NC(=O)OC(C)C)cc2Cl)c(Cl)c1` belongs “inactive”; to `COc1ccccc1NNC(=O)C(O)(c1ccccc1OC)c1ccccc1OC`, “inactive”.
To `Cc1cc(OC(C)C(=O)NCc2ccccn2)c2c(C)cc(=O)oc2c1` (centres undefined) belongs “inactive”.
Consider `CCCOC(=O)CSC1=C(C#N)C(c2ccccc2Cl)CC(=O)N1` (centres undefined), for which the Potency entry is “inactive”.
As for `Cc1ccc(C)c(S(=O)(=O)Nc2ccccc2C(=O)Nc2cc(C)on2)c1`, the Potency result was “inactive”.
The value for `C=CCOC(=O)C1=C(C)NC(C)=C(C(=O)OCC=C)C1c1cn(-c2ccccc2)nc1-c1ccco1` was “inactive”; that for `C[C@@H]1O[C@@H](O[C@@H]2C(=O)c3c(O)cc(O)cc3O[C@H]2c2ccc(O)c(O)c2)[C@H](O)[C@H](O)[C@H]1O` was “inactive”.
To `O=C(C1CCN(c2nnc(N3CCCC3=O)s2)CC1)N1CCN(c2cccc(C(F)(F)F)c2)CC1` belongs “inactive”.
Take `Nc1nc2ccc(Br)cc2o1`: the Potency result is “inactive”.
As to `COc1ccc(NC(=O)Nc2nnc(N3CCCCC3C)s2)cc1OC` (centres undefined), the Potency entry is “inactive”.
`CC(C)c1ccc(C2/C(=C(\O)c3ccc4c(c3)OCCO4)C(=O)C(=O)N2CCN2CCOCC2)cc1` (centres undefined): the Potency result was “inactive”.
The value for `CCCCn1c(-c2cccnc2)nc2cc3[nH]c(=O)c(C(C)C)nc3cc21` was “inactive”; that for `CC(=O)c1ccc(NC(=O)Nc2ccc(Br)cc2C)cc1` was “inactive”; that for `CCN(c1ccc(OC)cc1)S(=O)(=O)c1ccc2c(c1)NC(=O)CS2` was “inactive”.
On to `Cc1ccc(NC2CCCN(C(=O)Cc3nonc3C)C2)cc1C` (centres undefined), for which the Potency result was “inactive”.
With `CCN(CC)S(=O)(=O)c1ccc(C(=O)Nc2cccc(C)c2)cc1`, the Potency result is “inactive”.
To `CCOc1ccc(N(CC(=O)Nc2ccc(CC)cc2)S(=O)(=O)c2c(C)[nH]c(=O)[nH]c2=O)cc1` belongs “inactive”; to `COc1ccc(C(=O)CC(=O)C(=O)Nc2ccccc2)cc1`, “inactive”; to `CC1CC(C)(C)Nc2ccc(N=O)cc21` (centres undefined), “inactive”.
The value for `Cc1ccc(S(=O)(=O)N2CCOCC2)cc1C(=O)OC1CCOC1=O` (centres undefined) was “inactive”; that for `CCC(C)Sc1nnc(NS(=O)(=O)Cc2ccccc2)s1` (centres undefined) was “inactive”.
With `Cn1c(=O)c2c(ncn2CCO)n(C)c1=O`, the Potency result was “inactive”.
The value for `Cc1ccc(C)c(N2N=C(C(=O)N(CC(C)C)c3c(N)n(Cc4ccccc4)c(=O)[nH]c3=O)CCC2=O)c1` was “inactive”; that for `Cc1nc(SCC(=O)NCCN2C(=O)CSC2=O)nc(C)c1C` was “inactive”.
On to `Cc1ccc(S(=O)(=O)NNC(=O)c2ccc(F)cc2)cc1`, for which the Potency result is “inactive”.
Turning to `Cc1ccc(S(=O)(=O)N(C)c2ccc(OC(=O)c3ccc(=O)[nH]c3)cc2)cc1`, the Potency result was “inactive”.
Take `C[C@]12CCC(O)CC1CCC1C2CC[C@]2(C)C(c3cc(C(F)(F)F)n[nH]3)CCC12` (some centres undefined): the Potency result is “inactive”.
`COc1ccc(-c2cccc(-c3cc(=O)oc4cc(OC)c(OC)c(OC)c34)c2)cc1`: the Potency result is “inactive”.
For `O=C1C=C(NNC(=O)c2ccncc2)CC(c2ccccc2)C1` (centres undefined), the Potency entry is “inactive”.
Regarding `CCn1nc(NS(=O)(=O)c2ccccc2)c2cc3cc(C)ccc3nc21`, the Potency result was “inactive”.
The value for `COc1ccc(-c2csc(NC(C)c3nc4cc(C(=O)NCCCO)ccc4n3Cc3ccc(C)cc3)n2)cc1` (centres undefined) was “inactive”.
For `CCCCN(CC(=O)Nc1cccc(S(=O)(=O)N2CCCC2)c1)Cc1nc2ccccc2c(=O)[nH]1`, the Potency entry is “inactive”.
The value for `CC(C)OC(=O)c1ccc(N2CCN(c3ccccc3F)CC2)nc1` was “inactive”; that for `COc1ncnc(NS(=O)(=O)c2ccc(N)cc2)c1OC` was “inactive”.
For the molecule `Cc1cnc(CNC(=O)C2CCC(=O)N(CCc3cccc(F)c3)C2)[nH]1` (centres undefined), the Potency result is “inactive”.

Source of the values: PubChem BioAssay AID720517 (National Center for Advancing Translational Sciences (NCATS), 2013).
